The subject of assay [1] is Plasmodium falciparum Sir2 (PF13_0152, Sir2A). Kind of assay: Plasmodium falciparum Sir2A binding compounds – biochemical, small-molecule microarray, 635 nm fluorescence, primary screen (AID 1098).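 Note: score merges spot fluorescence intensity with its signal-to-noise ratio.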 The note with it: fluorescence 635 nm, higher = more signal.
Assay [2] in a line: probe aDKK1 binding to arrayed compounds – biochemical, biotinylated probe, 635/667 nm fluorescence, primary screen (AID 1099).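 Note: score merges 667nm spot fluorescence with signal to noise across triplicate slides.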 The note with it: small-molecule microarray, higher = more signal.
Assay [3] is described as follows: probe aCHRDL2 binding to arrayed compounds – biochemical, biotinylated probe, 635/667 nm fluorescence, primary screen (AID 1100). To be noted: small-molecule microarray, higher = more signal.
The nature of assay [4]: change in splice reporter luminescence, either direction, cell-based, HEK293, spliceosome inhibition project, primary screen (AID 1101).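 Note: HEK293 cells carrying a splicing-competent luciferase reporter gene; test concentration not given here.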 The note with it: HEK293 splicing luciferase reporter, 24 h, higher = more signal, called active from +8 up or from −8 down. Background: Reporter assays use an easily measured gene product as a stand-in for the process of interest.
The target of assay [5] is Fibroblast growth factor 10 (Homo sapiens) (UniProt O15520). Kind of assay: compounds binding fibroblast growth factor 10 – biochemical, small-molecule microarray, 635 nm fluorescence, primary screen (AID 1102). The note with it: FGF10 binding, fluorescence 635 nm, higher = more signal.
Assay [6] relates to glycogen synthase kinase-3 (GSK3A per assay name; protocol says GSK3B). As to the kind of experiment: compounds binding glycogen synthase kinase-3 – biochemical, small-molecule microarray, 635 nm fluorescence, GSK3A, primary screen (AID 1103). Note: the record names both GSK3A and GSK3B. The note with it: fluorescence 635 nm, higher = more signal.
In assay [7] the target is Epidermal growth factor receptor (Homo sapiens) (UniProt P00533). Kind of assay: compounds binding epidermal growth factor receptor – biochemical, small-molecule microarray, 635 nm fluorescence, primary screen (AID 1104).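 Note: score merges 667 nm emission intensity with spot signal to noise over triplicate slides.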 The note with it: EGFR binding, higher = more signal.
The target in assay [8] is Follistatin-related protein 3 (Homo sapiens) (UniProt O95633). As to the kind of experiment: compounds binding follistatin-related protein 3 – biochemical, small-molecule microarray, 635 nm fluorescence, primary screen (AID 1105).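 Note: score merges emission near 667 nm and signal to noise per printed spot across three slides.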 The note with it: FSTL3 binding, higher = more signal.
The target of assay [9] is Dickkopf-related protein 1 (Homo sapiens) (UniProt O94907). Kind of assay: small molecules binding DKK1 protein – biochemical, small-molecule microarray, 635 nm fluorescence scan, primary screen (AID 1106).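 Note: score merges emission near 667 nm with signal to noise over three replicate slides.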 The note with it: higher = more signal.
The test system of assay [10] is Inhibin beta A chain (activin A). Kind of assay: small molecules binding activin A – biochemical, small-molecule microarray, 635 nm fluorescence scan, primary screen (AID 1107).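 Note: mouse activin A protein probed at 4.33 µg/mL on printed slides; score merges bound-protein fluorescence near 667 nm with spot signal-to-noise.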 To be noted: INHBA, higher = more signal.
The test system of assay [11] is Human papillomavirus type 1a protein E7 (residues 44-93). Kind of assay: small molecules binding HPV E7 44-93 – biochemical, small-molecule microarray, residues 44-93, 635 nm fluorescence, primary screen (AID 1108).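 Note: E7 fragment applied at 1 µg/mL in TBST for 1 h at 4 C; score combines spot fluorescence with its signal to noise ratio.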 To be noted: fluorescence 635 nm, higher = more signal.
The nature of assay [12]: hepatitis C replication reporter changes, two-sided – Huh7 cells, luciferase reporter, HCV replication inhibitor project, primary screen (AID 1109).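 Note: huh7 hepatoma cells harbouring a luciferase neomycin HCV replicon reporter; luciferase luminescence as measure of HCV replicon replication; test concentration not given here.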 To be noted: Huh7 HCV replicon luciferase reporter, 48 h; higher = more signal.
For assay [13], the target named is Left-right determination factor 2 (Homo sapiens) (UniProt O00292). Kind of assay: small molecules binding LEFTY2 protein – biochemical, small-molecule microarray, 635 nm fluorescence scan, primary screen (AID 1110). To be noted: higher = more signal.
In assay [14] the target is Calmodulin-1 (Homo sapiens) (UniProt P0DP23). As to the kind of experiment: small molecules binding calmodulin-1 with EGTA – biochemical, small-molecule microarray, Cy5-labelled CALM1, profiling panel (AID 1111).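 Note: labelled calmodulin applied in Tris saline Tween buffer holding calcium plus EGTA and DTT.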 The note with it: Cy5-CALM1 binding fluorescence, higher = more signal.
The target is the same in assay [15]. As to the kind of experiment: small molecules binding Ca-loaded calmodulin-1 – biochemical, small-molecule microarray, Cy5-labelled CALM1, plus calcium, artefact control for SMM control-protein annotation, profiling panel (AID 1112).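 Note: score merges spot fluorescence with signal to noise from triplicate slides.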 To be noted: Cy5-CALM1 binding fluorescence, higher = more signal.
The nature of assay [16]: probe aWnt5a binding to arrayed compounds – biochemical, biotinylated probe, 635/667 nm fluorescence, primary screen (AID 1113).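 Note: score merges 667 nm fluorescence intensity with signal-to-noise per printed feature.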 To be noted: small-molecule microarray, higher = more signal.
A short description of assay [17]: probe aShh binding to arrayed compounds – biochemical, biotinylated probe, 635/667 nm fluorescence, primary screen (AID 1114).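 Note: probe is biotin-labelled aShh protein from a stem cell growth factor screen; measures binding of labelled protein to compounds printed on the slide; score merges feature fluorescence at 667 nm with signal-to-noise.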 To be noted: small-molecule microarray, higher = more signal.
A short description of assay [18]: probe aNog binding to arrayed compounds – biochemical, biotinylated probe, 635/667 nm fluorescence, primary screen (AID 1115).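 Note: probe is biotinylated aNog protein used at 0.15 µg/mL for 1 h at 4 C; z-score combines 667 nm fluorescence of each spot with its signal to noise.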 To be noted: small-molecule microarray, higher = more signal.
The target in assay [19] is Torsin-1A-interacting protein 1 (Homo sapiens) (UniProt Q5JTV8). Kind of assay: compound microarray binding of lysate hLAP1 – cell lysate, small-molecule microarray, COS7 lysate, 635/667 nm fluorescence, primary screen (AID 1116). The note with it: 635 nm fluorescence, higher = more signal.
The target in assay [20] is Alpha-bungarotoxin (Bungarus multicinctus) (UniProt P60615). As to the kind of experiment: compounds binding labelled alpha-BTX control protein – biochemical, small-molecule microarray, Alexa647 label, 635/667 nm fluorescence, artefact control for SMM control protein annotation, profiling panel (AID 1117). To be noted: alpha-BTX-A647 binding fluorescence, higher = more signal.

Each structure is given as a SMILES string. The source made the active and inactive calls.

Sequence of Dickkopf-related protein 1 (Homo sapiens) (O94907 whole entry, looked up): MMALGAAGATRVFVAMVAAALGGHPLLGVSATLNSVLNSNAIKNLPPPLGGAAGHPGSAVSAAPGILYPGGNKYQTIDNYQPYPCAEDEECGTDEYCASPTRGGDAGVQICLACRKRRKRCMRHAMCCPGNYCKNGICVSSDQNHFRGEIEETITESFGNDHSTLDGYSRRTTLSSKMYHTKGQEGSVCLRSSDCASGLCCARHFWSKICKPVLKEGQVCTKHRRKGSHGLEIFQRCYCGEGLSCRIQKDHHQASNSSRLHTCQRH
Sequence of Follistatin-related protein 3 (Homo sapiens) (O95633 whole entry, looked up): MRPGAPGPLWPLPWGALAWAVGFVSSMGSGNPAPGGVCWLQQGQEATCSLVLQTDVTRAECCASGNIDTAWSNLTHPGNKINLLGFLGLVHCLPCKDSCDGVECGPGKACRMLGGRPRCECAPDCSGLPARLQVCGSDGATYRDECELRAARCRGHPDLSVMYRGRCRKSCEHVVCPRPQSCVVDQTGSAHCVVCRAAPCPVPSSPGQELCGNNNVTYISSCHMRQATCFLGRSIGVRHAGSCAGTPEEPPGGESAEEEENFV
Sequence of Torsin-1A-interacting protein 1 (Homo sapiens) (Q5JTV8 whole entry, looked up): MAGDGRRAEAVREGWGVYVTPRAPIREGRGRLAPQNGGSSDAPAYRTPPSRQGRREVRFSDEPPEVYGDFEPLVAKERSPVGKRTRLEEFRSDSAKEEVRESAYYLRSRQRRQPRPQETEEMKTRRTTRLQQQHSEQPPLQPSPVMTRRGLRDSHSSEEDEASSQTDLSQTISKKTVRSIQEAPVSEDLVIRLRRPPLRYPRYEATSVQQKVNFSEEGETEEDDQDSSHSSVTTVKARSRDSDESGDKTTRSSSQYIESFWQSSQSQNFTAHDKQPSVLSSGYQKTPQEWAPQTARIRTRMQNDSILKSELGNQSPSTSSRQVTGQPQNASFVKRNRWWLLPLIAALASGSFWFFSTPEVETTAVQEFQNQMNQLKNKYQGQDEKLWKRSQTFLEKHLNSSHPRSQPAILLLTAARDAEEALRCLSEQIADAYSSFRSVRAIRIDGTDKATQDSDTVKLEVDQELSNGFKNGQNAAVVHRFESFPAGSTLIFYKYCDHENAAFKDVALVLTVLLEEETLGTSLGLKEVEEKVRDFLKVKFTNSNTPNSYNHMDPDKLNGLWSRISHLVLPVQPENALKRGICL
Sequence of Epidermal growth factor receptor (Homo sapiens) (P00533 whole entry, looked up): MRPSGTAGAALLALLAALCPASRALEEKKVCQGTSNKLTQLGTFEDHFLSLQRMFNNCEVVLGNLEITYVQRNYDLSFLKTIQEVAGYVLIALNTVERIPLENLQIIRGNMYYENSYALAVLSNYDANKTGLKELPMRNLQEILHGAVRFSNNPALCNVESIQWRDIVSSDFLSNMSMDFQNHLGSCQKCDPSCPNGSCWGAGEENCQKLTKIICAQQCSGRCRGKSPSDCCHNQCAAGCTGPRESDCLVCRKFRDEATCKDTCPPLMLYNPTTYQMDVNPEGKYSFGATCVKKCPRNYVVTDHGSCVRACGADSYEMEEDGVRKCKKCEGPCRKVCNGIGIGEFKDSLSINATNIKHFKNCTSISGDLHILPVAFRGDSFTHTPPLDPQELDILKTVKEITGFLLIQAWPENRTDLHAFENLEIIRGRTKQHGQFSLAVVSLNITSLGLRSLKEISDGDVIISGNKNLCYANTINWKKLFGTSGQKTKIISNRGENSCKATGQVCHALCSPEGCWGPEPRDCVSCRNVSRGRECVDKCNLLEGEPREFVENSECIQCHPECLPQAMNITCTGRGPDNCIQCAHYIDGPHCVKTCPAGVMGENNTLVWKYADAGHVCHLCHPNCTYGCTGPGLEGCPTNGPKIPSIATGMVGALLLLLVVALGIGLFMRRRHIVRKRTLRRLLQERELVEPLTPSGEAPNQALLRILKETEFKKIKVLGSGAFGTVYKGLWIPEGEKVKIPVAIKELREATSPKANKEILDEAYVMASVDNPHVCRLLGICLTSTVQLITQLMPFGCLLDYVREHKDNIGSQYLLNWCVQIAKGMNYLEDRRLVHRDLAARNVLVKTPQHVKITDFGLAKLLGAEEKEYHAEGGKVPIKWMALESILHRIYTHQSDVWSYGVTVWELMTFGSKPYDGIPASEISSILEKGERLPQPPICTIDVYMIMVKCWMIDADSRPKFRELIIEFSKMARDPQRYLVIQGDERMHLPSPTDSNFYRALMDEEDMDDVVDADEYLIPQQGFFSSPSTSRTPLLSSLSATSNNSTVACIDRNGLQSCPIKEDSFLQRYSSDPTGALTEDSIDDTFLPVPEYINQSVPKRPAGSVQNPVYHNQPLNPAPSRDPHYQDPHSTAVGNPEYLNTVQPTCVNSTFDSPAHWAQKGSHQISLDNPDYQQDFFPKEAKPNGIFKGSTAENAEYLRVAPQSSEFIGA
Sequence of Alpha-bungarotoxin (Bungarus multicinctus) (P60615 whole entry, looked up): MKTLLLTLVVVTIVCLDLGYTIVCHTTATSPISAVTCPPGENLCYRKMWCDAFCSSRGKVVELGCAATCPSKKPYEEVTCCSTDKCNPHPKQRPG
Sequence of Fibroblast growth factor 10 (Homo sapiens) (O15520 whole entry, looked up): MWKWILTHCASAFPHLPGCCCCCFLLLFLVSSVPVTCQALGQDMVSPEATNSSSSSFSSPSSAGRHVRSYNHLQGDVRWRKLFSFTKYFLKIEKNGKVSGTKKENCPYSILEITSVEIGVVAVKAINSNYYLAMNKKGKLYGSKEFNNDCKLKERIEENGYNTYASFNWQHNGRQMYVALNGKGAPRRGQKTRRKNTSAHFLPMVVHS
Sequence of Left-right determination factor 2 (Homo sapiens) (O00292 whole entry, looked up): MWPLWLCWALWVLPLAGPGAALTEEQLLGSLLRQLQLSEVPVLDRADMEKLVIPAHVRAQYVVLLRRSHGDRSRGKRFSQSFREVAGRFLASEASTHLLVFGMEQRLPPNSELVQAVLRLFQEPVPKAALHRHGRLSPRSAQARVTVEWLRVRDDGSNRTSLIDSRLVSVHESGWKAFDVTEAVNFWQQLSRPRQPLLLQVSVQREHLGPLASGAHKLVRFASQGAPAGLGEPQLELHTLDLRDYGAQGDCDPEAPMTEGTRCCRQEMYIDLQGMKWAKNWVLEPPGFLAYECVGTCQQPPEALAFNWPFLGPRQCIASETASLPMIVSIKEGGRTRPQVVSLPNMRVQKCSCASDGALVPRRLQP

Regarding `C=C(CC1([C@@H](NP(=O)(c2ccccc2)c2ccccc2)[C@H]2C[C@@H]2CCCC)CC1)c1cccc(OC)c1`, the composite z-score in [1] was -0.167; in [2], 0.91; in [3], 1.15; in assay [5] it was 0.158; in assay [6], -0.3; in [7], -0.28. Besides, the composite z-score in [8] was 0.463; in assay [9], -1.14; in [10], 1.03; in assay [11], 0.812; in [13] it was -0.872; in assay [14], 1.48. For the same molecule, the composite z-score in [15] is 0.691; in [16], 0.103; in assay [17], 0.313; in [18] it was 1.46; in [19], 0.182; in [20], -0.306. Further, the results for the z-score in assay [4] and in assay [12] were -2.52 (inactive) and -1.79, respectively.

As for `COC(=O)C1=CC(CCCO)=CC(c2ccc(CN3CCCC3)cc2)N(C)C=C1C(=O)OC` (stereo not given), the composite z-score in assay [1] was 1.65; in assay [2], 0.629; in assay [3], 0.549; in [5] it was 0.883; in [6], -0.302; in [7] it was -0.138. Moreover, the composite z-score in [8] was 0.345; in assay [9], -0.36; in [10], 0.861; in [11], 1.3; in assay [13] it was 0.0465; in [14] it was 1. For the same molecule, the composite z-score amounted to 0.316 in assay [15]; 0.002 in assay [16]; 0.582 in assay [17]; 0.776 in assay [18]; 1.66 in assay [19]; 0.57 in assay [20]. Also, the results for the z-score in assay [4] and in assay [12] were 0.657 (inactive) and -0.979, respectively.

Consider `CN1C(=O)C2C(C1=O)C1C=C(CCCO)C2C(C2CC2)N1C` (stereo not given), for which the composite z-score in assay [1] is 0.264; in assay [2], 0.0917; in [3] it was 0.38; in assay [5], -0.158; in assay [6], -0.83; in [7], 0.0501. Further, the composite z-score in assay [8] is -0.694; in assay [9], -0.741; in assay [10], 0.411; in [11] it was -0.524; in [13], -0.151; in assay [14], 0.394. Also, the composite z-score in assay [15] was 0.535; in assay [16], -0.328; in [17] it was 0.0062; in assay [18] it was -0.0477; in assay [19] it was 2.83; in assay [20], -0.685. For the same molecule, the z-score in assay [4] is -0.89 (inactive); in assay [12] it was 0.669.

In the case of `CCOC(=O)C[C@H]1[C@H](OC(=O)c2cc3ccccc3oc2=O)[C@@H](NC(=O)Cc2ccc(OC)cc2)c2cc(OCCCO)ccc2N1C(=O)Cc1ccc(OC)cc1`, the composite z-score is 0.776 in assay [1]; -0.249 in [2]; -0.43 in assay [3]; 0.703 in assay [5]; 0.382 in [6]; 0.455 in assay [7]. The composite z-score in assay [8] was 0.789; in assay [9], 0.328; in assay [10] it was 0.156; in assay [11] it was 0.351; in [13], 0.594; in [14], -0.326. The composite z-score in [15] is -0.54; in assay [16], -0.096; in [17] it was -0.145; in assay [18], -0.0428; in [19] it was 0.0475; in assay [20], 0.329. In addition, the z-score was -1.28 (inactive) in [4] and -1.73 in assay [12].

In the case of `C[N+](C)(C)CCCC[C@@H]1NC(=O)[C@H]2C[C@@H](C(=O)NCCCCCN)[C@@H](c3ccc(O)cc3)N2C1=O`, the composite z-score was 0.977 in assay [1]; 0.876 in assay [2]; 0.863 in assay [3]; 1.53 in [5]; 1.34 in assay [6]; 0.243 in assay [7]. In addition, the composite z-score in [8] is 0.58; in assay [9], 0.89; in [10], 0.617; in assay [11], -0.0195; in assay [13], 1.34; in assay [14], 1.67. Moreover, the composite z-score is 0.631 in assay [15]; -0.0403 in [16]; -0.0886 in assay [17]; 0.177 in assay [18]; 1.52 in [19]; 2.54 in [20]. Moreover, the z-score in assay [4] was 0.127 (inactive); in assay [12], 0.493.

Consider `[N-]=[N+]=NCc1ccccc1[C@H]1OC(c2ccc(OCCCO)cc2)=N[C@@]1(Cc1ccccc1N=[N+]=[N-])C(N)=O`, for which the composite z-score turned out to be 1 in assay [1]; 0.853 in [2]; 0.879 in assay [3]; 1.3 in [5]; 1.29 in assay [6]; 0.32 in [7]. Further, the composite z-score in assay [8] came out at 0.828; in assay [9], 0.28; in [10], 1.02; in [11] it was 1.44; in assay [13], 0.373; in assay [14] it was 1.1. Also, the composite z-score is 0.613 in assay [15]; 0.117 in [16]; -0.111 in [17]; 0.924 in assay [18]; 0.154 in assay [19]; 1.03 in assay [20]. In addition, the values for the z-score in assay [4] and in [12] were -0.146 (inactive) and -1, respectively.

Values taken from PubChem BioAssay.
